The source of these data is PubChem BioAssay AID646 (Vanderbilt High Throughput Screening Facility, 2007).

Out of some 1,900 compounds screened, about 15 (0.8%) were called active. These entries were drawn from the full list. Values without a mark were called inactive. No stated cut-off is given here; in the data, active means luminescence above about 3900; inactive means the rest.

This test deals with D(1A) dopamine receptor (Homo sapiens) (UniProt P21728). The test can be described thus: intrinsic activation of D1 CRE reporter – cell-based, HEK293 D1, CRE-luciferase, secondary assay 1, mechanism study for D1 allosteric modulator project, confirmation (AID 646). The following applies: no dopamine, at 10 µM, active compounds read high.
Chain of D(1A) dopamine receptor (Homo sapiens) (P21728 whole entry, looked up): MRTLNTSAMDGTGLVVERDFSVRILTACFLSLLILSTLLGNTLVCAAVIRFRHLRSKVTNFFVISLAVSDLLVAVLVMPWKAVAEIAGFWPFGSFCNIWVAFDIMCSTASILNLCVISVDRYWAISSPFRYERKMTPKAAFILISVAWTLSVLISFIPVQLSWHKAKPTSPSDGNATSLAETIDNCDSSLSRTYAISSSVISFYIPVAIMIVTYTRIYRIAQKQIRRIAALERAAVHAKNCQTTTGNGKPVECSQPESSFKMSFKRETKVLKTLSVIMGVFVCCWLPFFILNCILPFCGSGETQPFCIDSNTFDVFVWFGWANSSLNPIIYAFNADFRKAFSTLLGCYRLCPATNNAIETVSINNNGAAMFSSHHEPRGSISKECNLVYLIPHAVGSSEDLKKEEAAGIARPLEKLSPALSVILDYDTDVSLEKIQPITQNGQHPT
For the compound `CCOc1cc(-c2noc(CCC(=O)N3CCOCC3)n2)ccc1OC`, the luminescence was 1180.
Consider `COC(=O)[C@H](C(C)C)n1c(C)c(C(C)=O)c(C(C)=O)c1C`, for which the luminescence is 1540.
Then `N#Cc1nc(Cc2ccccc2)oc1NCCc1ccccc1`, with 1730; and `Cc1cc(C)c2c(n1)nn1c(-n3ccnc3)cc(C)nc21`, with 1660.
In the case of `CC1CCN(c2oc(-c3ccccc3F)nc2C#N)CC1`, the luminescence was 1620.
Then `Cc1ccc(C2CC(c3cccc(Br)c3)n3nc(N)nc3N2)cc1` (stereo unspecified), with 1420; and `COc1cc(NC(=O)N2CCOCC2)cc(OC)c1`, with 1580; and `COc1ccc(NC(=O)C2CCCN(S(=O)(=O)c3cccc4cccnc34)C2)cc1OC` (stereo unspecified), with 1590.
Then `CCCc1nc(-c2ccccc2O)n(-c2ccccc2)n1`, with 1710; and `COc1ccc(-c2nn3c(-c4ccccc4)nnc3s2)cc1OC`, with 1800.
For the compound `O=C(NCc1ccco1)c1cnn2c(C(F)(F)F)cc(-c3ccco3)nc12`, the luminescence was 1560.
In the case of `Cc1nn(-c2ccccc2)c2c1C(=O)NC(=O)C(C)(C)C2`, the luminescence was 1740.
As for `COc1ccc(-c2nnc(SCC(=O)NC3CCCCC3)o2)cc1OC`, the luminescence is 1800.
Then `c1coc(-c2nc3nc4ccccc4n3nc2-c2ccco2)c1`, with 1610.
Then `CC1(C)Cc2ccccc2-c2nc(CN3CCOCC3)[nH]c(=O)c21`, with 1890.
For the compound `CCCCSc1nc2c(c(=O)n1CC)SC(C)C2` (stereo unspecified), the luminescence was 1490.
With `CCOC(=O)c1c(NC(=O)CSc2nnc(Cc3csc(N)n3)n2C)sc(C)c1C`, the luminescence is 1680.
For `C#CCNc1nc(C(C)C)nc2c1nnn2Cc1ccccc1F`, the luminescence was 1600.
For `C/C(=C\C(=O)c1ccccc1)Nc1cccc(O)c1` the value was 1340; for `O=S(=O)(c1cccs1)N1CCc2ccccc2C1`, 1530.
For `COc1ccc(CCNC(=O)CCn2c(=O)oc3ccccc32)cc1OC` the value was 1540; for `COc1ccc(CCN(C)C(=O)C2CCCN(Cc3ccc(OC)c(OC)c3)C2)cc1OC` (stereo unspecified), 1520.
For `O=C(C1CCC1)N1CCc2cc(S(=O)(=O)NCc3cccnc3)ccc21` the value was 1680; for `CCOC(=O)c1c(NC(=O)CSc2nnc(CN3CCOCC3)n2C)sc2c1CCCC2`, 1870.
With `CCSc1ncnc2c(C#N)c3n(c12)CCCCC3`, the luminescence is 1840.
Then `N#Cc1nc(N)nc(N(c2ccccc2)c2ccccc2)n1`, with 1620; and `COc1ncnc2c1N=C1CC(C)(C)CC(N)=C1S2`, with 1620.
For the compound `N#CCCN1CCN(S(=O)(=O)c2ccc(S(=O)(=O)NC3CCCCC3)cc2)CC1`, the luminescence is 1130.
As for `c1ccc(COc2nsnc2N2CCOCC2)cc1`, the luminescence is 1550.
Then `CCc1cc(=O)oc2cc(OCC(=O)N3CCCc4ccccc43)ccc12`, with 1680; and `Cn1c(/C(C#N)=C2/CCCCCN2)nc2ccccc21`, with 1800; and `COc1ccc(Nc2oc(-c3ccccc3Cl)nc2C#N)cc1`, with 1750.
For `CCOc1cc(C(=O)N2CCc3cc(OC)c(OC)cc3C2)ccc1OC(F)F` the value was 2710.
Take `CCOc1ccc(Nc2oc(Cc3ccccc3)nc2C#N)cc1`: the luminescence was 1910.
In the case of `CCOc1ccccc1C1CC(c2ccccc2)Nc2nc(N)nn21` (stereo unspecified), the luminescence was 1700.
With `Cc1cc(C(F)(F)F)nn1-c1nc(-c2ccco2)cc(C(F)(F)F)n1`, the luminescence is 1710.
For `c1ccc(-c2nnc3n2NC(c2ccc4c(c2)OCO4)S3)cc1` (stereo unspecified) the value was 1610; for `CCOC(=O)c1cc2n(c1C)-c1ccccc1C2=O`, 1720.
Regarding `CCSc1nc(C)nc2c1oc1ccccc12`, the luminescence is 1590.
For `CCCc1nc(N)nc2c1C(=O)CC(C)(C)C2` the value was 1560.
As to `CCOc1ccc(Cn2c(SCCCCC#N)nc3c2c(=O)n(C)c(=O)n3C)cc1OCC`, the luminescence is 1460.
For `CC1CCN(c2nc3c(c(=O)[nH]c(=O)n3C)n2CCCc2ccccc2)CC1` the value was 1410.
Then `Cc1ccc(-c2nn(-c3ccccc3)cc2CN(Cc2ccccc2)C(=O)CCC(=O)O)o1`, with 1420.
For `CC(C)n1c(C(O)c2ccccc2)nc2ccccc21` (stereo unspecified) the value was 1600; for `CCCn1c(=O)c2[nH]c(C3CCCC3)nc2n(CCC)c1=O`, 1560; for `Nc1ccc(S(=O)(=O)NC(=O)c2ccccc2)cc1`, 1560.
As to `O=c1cc(-c2ccccc2)nc(N2CCCCC2)[nH]1`, the luminescence was 1600.
Then `COC(=O)c1ccccc1NC(=O)C1CCN(S(=O)(=O)c2cc(OC)ccc2OC)CC1`, with 1480; and `Cn1c(=O)c2cn(-c3cccc4ccccc34)cc2n(C)c1=O`, with 1650; and `COc1ccc(-n2c(Cc3cccn3C)nnc2SCC(=O)Nc2cc(C)cc(C)c2)cc1`, with 1500.
In the case of `COc1ccc(CCNC(=O)c2cc3sccc3n2C)cc1OC`, the luminescence was 1640.
For `COc1ccc(-c2nnn(Cc3nc(N)nc(N4CCCCC4)n3)n2)cc1` the value was 1520; for `CN1CCN(CC(O)COCc2ccc3c(c2)OCO3)CC1` (stereo unspecified), 1670.
For `COc1ncnc2sc3c(c12)CCCC3` the value was 1600.
For `CC(C)C1C2=C(CC(C)(C)CC2=O)ON1c1ccccc1` (stereo unspecified) the value was 1810.
For `COC(=O)C(C)C1Sc2ccccc2NC1=O` (stereo unspecified), the luminescence is 1730.
For `N#Cc1c(N)sc2c1CCN(C(=O)OCc1ccccc1)C2` the value was 1760; for `CC(=O)OC(C)C[N+](C)(C)C` (stereo unspecified), 1390.
Then `O=C(CSc1nnc2scc(-c3ccc(F)cc3)n12)NCc1ccco1`, with 1730; and `COc1ccc(CCNc2ncnc3nc[nH]c23)cc1OC`, with 1540; and `CCOc1ccc2[nH]c(=O)c(C(c3nnnn3CCOC)N3CCOCC3)cc2c1` (stereo unspecified), with 1550.
For `N#CCSc1nc2ccccc2c(=O)n1-c1ccccc1` the value was 1780.
For the compound `COC(=O)C1=C(C)NC2=C(C(=O)c3ccccc32)C1c1ccc(-c2ccc(C(=O)O)cc2)o1` (stereo unspecified), the luminescence is 1810.
For `CCn1cc(C(=O)NCC2COc3ccccc3O2)c2cc(OC)c(OC)cc2c1=O` (stereo unspecified) the value was 1710; for `C/C(Cl)=C\Cn1c(Nc2cccc(C)c2)nc2c1c(=O)n(C)c(=O)n2C`, 1690.
For `CN(C)c1nc(N)nc(CSc2nnnn2-c2cccc3ccccc23)n1` the value was 792; for `CCn1nc(C(=O)OCC(=O)N2c3ccccc3CC2C)c2ccccc2c1=O` (stereo unspecified), 1520; for `CCC(=O)NC(=Nc1nc2ccccc2s1)NC(=O)CC`, 1420.
For `CCOC(=O)c1cc(C)sc1NC(=O)C1CCC1` the value was 2190; for `COc1nc(NCc2ccc(Cl)cc2)nc(OC)n1`, 1580; for `COc1ccc(-c2nnco2)cc1OC`, 1540.
Take `CCOc1ccc2c(c1)cc(CN(C(=O)CC)C1CCCCC1)c1nnnn12`: the luminescence is 1650.
As to `CCn1c(=N)c(S(=O)(=O)c2ccc(F)cc2)cc2c(=O)n3ccccc3nc21`, the luminescence is 1820.
For `Cn1c(=O)c2[nH]c(NCC3CCCO3)nc2n(-c2ccccc2)c1=O` (stereo unspecified) the value was 1520; for `O=C(NCc1ccccn1)c1ccc2nc(-c3ccco3)c(-c3ccco3)nc2c1`, 2040.
For `CCn1ncc(C2=NOC(C(=O)Nc3ccccc3C(=O)OC)C2)c1C` (stereo unspecified) the value was 1280; for `COc1ccc(S(=O)(=O)N(C)CC(=O)Nc2ccc3c(c2)OCCO3)cc1OC`, 1540.
For `CCOc1ccc(-c2nnn(CC(=O)N3CCN(c4ccc(OC)cc4)CC3)n2)cc1OCC` the value was 1540.
In the case of `CCCS(=O)(=O)N1CCC(C(=O)NCCc2ccc(OC)c(OC)c2)CC1`, the luminescence is 1810.
For `Cc1ccc(C2CC(c3cccc(C)c3)n3nc(N)nc3N2)cc1` (stereo unspecified), the luminescence is 1850.
Consider `CCCn1c(=NC(C)=O)c(C(=O)OCC)cc2c(=O)n3ccccc3nc21`, for which the luminescence was 1630.
For `COc1ccc(S(=O)(=O)Nc2ccc(S(=O)(=O)N3CCCCC3)cc2)cc1OC` the value was 1540; for `CCOC(=O)/C=c1\s/c(=C\c2ccccc2OC)c(=O)n1CC(=O)N1CCOCC1`, 1600.
Take `FC(F)(F)c1cc(-c2ccco2)nc(N2CCOCC2)n1`: the luminescence is 1540.
For the compound `Cc1ccc(S(=O)(=O)c2c(N)n(C)c3nc4ccccc4nc23)cc1`, the luminescence was 1580.
Regarding `CC(=O)c1ccc(Oc2cc(C)nc(-n3nc(C)cc3C)n2)cc1`, the luminescence is 1560.
Then `CCCCc1c(O)nc2n(c1=O)CCS2`, with 1610.
On to `CCNc1nc(NCC)nc(N(C)n2cnnc2)n1`, for which the luminescence is 1760.
On to `CCCSc1nc2c(c(=O)[nH]c(=O)n2C)n1CCc1ccccc1`, for which the luminescence was 1480.
As to `CCOc1cccc(-n2nnnc2-c2ccc(OC)cc2)c1`, the luminescence was 1540.
Then `COc1ccc(Nc2cc(C)nc(-n3nc(C)cc3C)n2)cc1`, with 1750.
